Vc quorum ag = inducers of Vibrio cholerae quorum light production without autoinducers, primary screen, BH1578 luxS cqsA deficient, single point; AID 588436, 2011; activation, % at 18.7 µM; V. cholerae BH1578 lux reporter, luminescence, 6 h; actives 0.16% (n = 350,000); in the data active means activation mostly above about 9.7%, no sharp cut-off
GDH-TPI inh = GDH-TPI coupling enzyme inhibitors, primary screen, artefact control for M. tuberculosis FBA inhibitor project, biochemical, absorbance, full deck | GDH-TPI coupled enzyme counterscreen, NADH absorbance | actives 1.2% (n = 360,000) | AID 588335, 2011 | inhibition, % at 4.8 µM; in the data active means inhibition above about 30%
BioA inh = M. tuberculosis BioA enzyme inhibitors, primary screen, biochemical, plate reader, single point, HTS; purified M. tuberculosis BioA enzyme; actives 0.096% (n = 360,000); inhibition, % at 9.99 µM; AID 602481, 2012; 7,8-diaminopelargonic acid synthase BioA (Mycobacterium tuberculosis); in the data active means inhibition above about 40%
Mtb FBA inh = Mtb FBA enzyme inhibitors, primary screen, biochemical, fluorescence, strain H37Rv; Fructose-bisphosphate aldolase (Mycobacterium tuberculosis (strain ATCC 25618 / H37Rv)), …; purified M. tuberculosis FBA, fluorescence read-out; inhibition, % at 1 µM; actives 2.3% (n = 360,000); in the data active means inhibition above about 27%
Target sequence (P9WQA3 whole entry, looked up): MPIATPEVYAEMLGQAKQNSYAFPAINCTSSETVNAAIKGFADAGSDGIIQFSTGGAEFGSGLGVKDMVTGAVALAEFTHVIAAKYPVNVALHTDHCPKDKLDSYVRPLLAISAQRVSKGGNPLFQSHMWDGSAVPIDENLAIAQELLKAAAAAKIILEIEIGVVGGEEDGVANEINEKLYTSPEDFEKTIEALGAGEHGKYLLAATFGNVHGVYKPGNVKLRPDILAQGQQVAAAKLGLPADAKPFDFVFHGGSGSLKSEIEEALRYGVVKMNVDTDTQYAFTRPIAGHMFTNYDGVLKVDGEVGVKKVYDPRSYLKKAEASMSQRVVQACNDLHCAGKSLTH
Large screens that a line does not name were inactive. A selection: hits, their analogues and other compounds. The true share with any hit is near 3%.

O=S(=O)(N/N=C\c1ccccc1O)c1ccc(Cl)cc1	none
Cc1noc(C)c1NC(=O)Nc1cccc2c1O[C@@H](CN(C)C)[C@H](C)CN([C@@H](C)CO)C2=O	none (no result: Vc quorum ag, GDH-TPI inh, Mtb FBA inh)
CSc1ccc(/C=C(/NC(=O)c2ccco2)C(=O)NCc2ccco2)cc1	GDH-TPI inh 41
CCOC(=O)c1cnn2c(C)cc(-c3ccc(F)cc3)nc12	Mtb FBA inh 60
BrC(/C=N/N1CCN(Cc2ccccc2)CC1)=C/c1ccccc1	GDH-TPI inh 31
COc1ccc(C(C#N)=Cc2ccc(NC(C)=O)cc2)cc1	GDH-TPI inh 40
C/C(=C\C=C\c1ccccc1)C(=O)c1c(C)cc(C)[nH]c1=O	GDH-TPI inh 47.4 (no result: BioA inh)
N#CC(c1ccc(O)cc1)N1CCOCC1 (centres undefined)	GDH-TPI inh 31.2
CN(C(=O)c1ccno1)c1nnc(-c2ccccn2)s1	Mtb FBA inh active
CCOc1ccccc1OCCCC(=O)Nc1nc2ccccc2[nH]1	none (no result: BioA inh)
C[C@H]1CN([C@@H](C)CO)C(=O)Cc2cc(NC(=O)CCC(F)(F)F)ccc2O[C@H]1CN(C)S(=O)(=O)c1ccccc1	none (no result: Vc quorum ag, GDH-TPI inh, Mtb FBA inh)
O=C(Cc1nc2ccccc2[nH]1)c1ccc(Cl)cc1	none
CC(C)NC(=O)COC(=O)c1ccc(Cl)c(S(N)(=O)=O)c1	none (no result: BioA inh)
CC(C)(C)c1ccc(C(=O)Nc2ccc(Oc3cccnc3)nc2)cc1	none
Cc1ccc([N+](=O)[O-])cc1-c1[nH]c(-c2ccc(O)c(O)c2)nc1-c1ccccc1	Vc quorum ag 25
COC(=O)Cc1c(C)c2ccc(OCc3nn[nH]n3)c(C)c2oc1=O	Mtb FBA inh 160
Cc1c(C(=O)N2CCOCC2)sc(NC(=O)c2ccc3c(c2)OCO3)c1C#N	GDH-TPI inh 45.3
N#C/C(=C\c1cccc([N+](=O)[O-])c1)C(=O)NCc1cccnc1	none (no result: BioA inh)
COC(=O)C[C@H]1CC[C@H]2[C@H](COc3ccc(NC(=O)Nc4ccc(C)cc4)cc3C(=O)N2C)O1	none (no result: Vc quorum ag, GDH-TPI inh, Mtb FBA inh)
COc1cc2nc(N3CCN(C(=O)C4CCCO4)CC3)nc(N)c2cc1OC (centres undefined)	Mtb FBA inh 112
CC(C)OC(=O)c1cc(C(=O)c2cc(F)ccc2O)coc1=N	GDH-TPI inh 36.4
COc1ccc(S(=O)(=O)Nc2ccc3c(c2)C(=O)N([C@@H](C)CO)C[C@@H](C)[C@@H](CN(C)C(=O)NC(C)C)O3)cc1	none (no result: Vc quorum ag, GDH-TPI inh, Mtb FBA inh)
COc1cc(/C=N/NC(=O)c2ccoc2C)cc(OC)c1OC	none
Cc1ccccc1-n1c(=O)c(C#N)cc2c(=O)n3ccccc3nc21	Mtb FBA inh active
COc1ccc2cc(C3=CCCCC3)ncc2c1	Mtb FBA inh 26.9
COc1ccc2c(c1)c1ncn(CCCN3CCOCC3)c(=O)c1n2C	Mtb FBA inh 170
COC(=O)c1ccccc1-c1ccc(/C=N/NC(N)=O)o1	GDH-TPI inh 31.7
COC(=O)[C@@H]1[C@@H](CO)[C@@H]2Cn3c(ccc(-c4cccnc4)c3=O)[C@@H]2N1Cc1cccc(F)c1	none (no result: Vc quorum ag, GDH-TPI inh, Mtb FBA inh)
Cc1cc(C)c(C)c(S(=O)(=O)ON2C(=O)c3ccccc3C2=O)c1C	Mtb FBA inh 35.2
Cc1oc(=O)c(NC(=O)c2ccccc2)cc1C(C)O (centres undefined)	none (no result: BioA inh)
CCN(CC)C(=O)CSc1nnc2c3ccccc3n(C)c2n1	none
COc1ccc(NC(=O)Nc2ccc3c(c2)C(=O)N([C@H](C)CO)C[C@@H](C)[C@H](CN(C)S(=O)(=O)c2ccc(F)cc2)OCCCC[C@@H](C)O3)cc1	none (no result: Vc quorum ag, GDH-TPI inh, Mtb FBA inh)
CCN(CC)c1ccc(N=Cc2ccc(N(CC)CC)cc2O)cc1	none (no result: BioA inh)
C[C@@H]1CN([C@@H](C)CO)C(=O)c2cc(-c3ccccc3F)cnc2O[C@H]1CN(C)C(=O)c1cnccn1	none (no result: Vc quorum ag, GDH-TPI inh, Mtb FBA inh)
CCCC(O)C#Cc1cnc2c(c1)C(=O)N([C@H](C)CO)C[C@H](C)[C@H](CN(C)C(=O)NC(C)C)O2 (some centres undefined)	none (no result: Vc quorum ag, GDH-TPI inh, Mtb FBA inh)
Cc1ccccc1N=C/C=C1\N(C)c2ccccc2C1(C)C	GDH-TPI inh 35

Screening results deposited in PubChem by several laboratories.
